# Results filed as inconclusive are left out. A call without a number means that no potency is given here. Calls of active or inactive are those of the source. Unless noted, calls follow the shape of the dose curve; as a rule, active = well fitted curve in the direction sought with a large enough effect; inconclusive = small, poorly fitted or top-dose-only effect, or another doubt; inactive = no such curve, though single readings can be large; an effect the other way counts as inactive or inconclusive.
# Assays:
# [1] = qHTS of Nrf2 Activators: LOPAC Validation (AID 624149)
# Outline: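 Luminescence read-out of ARE-luciferase activation: AREc32_Fluc cells treated with compounds for 24 hr at 37 deg C, then lysed with Steady-Glo for 30 min at room temperature before reading.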
# [2] = target: Arylsulfatase A (Homo sapiens) (UniProt P15289); assay: qHTS screen for enhancers of Arylsulfatase A (ASA1): LOPAC Validation Assay (AID 720538)
# Arylsulfatase A (Homo sapiens), sequence (P15289 whole entry, looked up): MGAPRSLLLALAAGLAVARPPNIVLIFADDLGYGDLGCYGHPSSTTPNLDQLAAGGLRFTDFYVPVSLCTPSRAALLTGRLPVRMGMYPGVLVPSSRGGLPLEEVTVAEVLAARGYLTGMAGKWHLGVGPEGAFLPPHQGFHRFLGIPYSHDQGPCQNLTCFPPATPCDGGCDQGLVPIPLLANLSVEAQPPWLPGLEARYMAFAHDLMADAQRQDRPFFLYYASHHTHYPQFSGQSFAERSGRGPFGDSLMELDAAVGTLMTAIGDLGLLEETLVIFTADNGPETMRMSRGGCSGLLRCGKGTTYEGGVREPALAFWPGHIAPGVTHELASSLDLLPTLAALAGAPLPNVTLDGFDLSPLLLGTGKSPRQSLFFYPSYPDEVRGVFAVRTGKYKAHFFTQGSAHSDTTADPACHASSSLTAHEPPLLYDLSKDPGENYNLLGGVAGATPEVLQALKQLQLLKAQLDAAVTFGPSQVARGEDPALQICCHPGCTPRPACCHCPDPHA
# Outline: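 Cell-based enhancement test: residual ASA activity in SV40-transformed I179S patient fibroblasts is measured by pNCS turnover (0.5mM final, 14h, room temperature) following 48h compound incubation; higher fluorescence indicates activation.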
# [3] = qHTS for compounds that reverse cellular toxicity of Amyloid beta (A-beta) peptide in yeast: LOPAC Validation Assay (AID 720559)
# Outline: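 Here, A-beta-toxic yeast grow with test compounds at 30 C for 48 hr before optical density at 600 nm is recorded; data are normalized against DMSO and the FeCl3-clioquinol control.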
# [4] = qHTS for Activators of Parkin Expression: LOPAC Validation Assay (NLuc Reporter) (AID 720572)
# Outline: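 Parkin promoter-driven FLuc/NLuc neuronal reporter cells; 24 h plating, 7-pt dose response, 24 h at 37 C/5% CO2; FLuc then NanoLuc reagent, 10 min each, luminescence; DMSO/positive control normalized.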
# [5] = qHTS for Activators of Parkin Expression: LOPAC Validation Assay (FLuc Reporter) (AID 720573)
# Outline: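 Readout is FLuc luminescence from neuronal reporter cells (Parkin promoter, FLuc plus NLuc) after 24 h compound exposure in dose response. Values normalized to neutral DMSO and positive-control compounds.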
# [6] = target: T1, Hexokinase-4 (Homo sapiens) + Glucokinase regulatory protein (Homo sapiens) (UniProt P35557+Q14397); assay: qHTS assay for inhibitors of recombinant human GCK-GKRP interaction: Diaphorase-coupled assay (AID 743205)
# T1 sequence (P35557 whole entry, looked up): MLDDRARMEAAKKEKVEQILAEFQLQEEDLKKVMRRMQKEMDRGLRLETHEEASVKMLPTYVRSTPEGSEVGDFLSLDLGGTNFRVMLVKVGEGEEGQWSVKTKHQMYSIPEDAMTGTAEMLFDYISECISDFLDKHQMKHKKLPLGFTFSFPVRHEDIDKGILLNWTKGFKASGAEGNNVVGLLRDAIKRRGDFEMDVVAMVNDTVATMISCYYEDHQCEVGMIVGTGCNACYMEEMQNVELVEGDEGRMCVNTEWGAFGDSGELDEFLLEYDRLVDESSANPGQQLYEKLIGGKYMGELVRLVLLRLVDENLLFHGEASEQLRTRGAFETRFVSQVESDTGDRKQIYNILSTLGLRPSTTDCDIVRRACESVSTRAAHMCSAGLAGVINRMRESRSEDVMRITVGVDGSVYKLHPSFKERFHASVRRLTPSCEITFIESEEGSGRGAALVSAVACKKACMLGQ
# T1 sequence (Q14397 whole entry, looked up): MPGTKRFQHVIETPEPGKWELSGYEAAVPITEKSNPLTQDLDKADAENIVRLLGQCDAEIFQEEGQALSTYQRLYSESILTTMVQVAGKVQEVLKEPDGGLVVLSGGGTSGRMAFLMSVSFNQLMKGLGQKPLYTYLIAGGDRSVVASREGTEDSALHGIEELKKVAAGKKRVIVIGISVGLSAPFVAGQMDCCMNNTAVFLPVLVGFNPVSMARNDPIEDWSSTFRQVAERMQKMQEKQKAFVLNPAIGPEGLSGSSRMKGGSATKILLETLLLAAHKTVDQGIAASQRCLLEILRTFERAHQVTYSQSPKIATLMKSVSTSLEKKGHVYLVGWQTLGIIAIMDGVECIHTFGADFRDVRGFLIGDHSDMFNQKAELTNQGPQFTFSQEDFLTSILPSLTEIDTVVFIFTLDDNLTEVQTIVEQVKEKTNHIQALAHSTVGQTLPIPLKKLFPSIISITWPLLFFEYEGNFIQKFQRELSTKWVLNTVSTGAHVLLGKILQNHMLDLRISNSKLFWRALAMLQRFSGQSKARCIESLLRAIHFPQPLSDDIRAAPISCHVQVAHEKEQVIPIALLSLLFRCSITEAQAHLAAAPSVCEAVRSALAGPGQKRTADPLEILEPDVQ
# Outline: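 Signal derives from resorufin generated by diaphorase, linked to GCK turnover of glucose (5 mM) and ATP (0.4 mM). Enzyme complex was added after a 20-minute compound preincubation and monitored for 30 minutes.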
# [7] = target: T1, Hexokinase-4 (Homo sapiens) + Glucokinase regulatory protein (Homo sapiens); assay: qHTS assay for inhibitors of recombinant human GCK-GKRP interaction: ADP-Glo assay (AID 743206)
# Outline: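 GST-GCK and FLAG-GKRP (15 nM each in the dispensed mix, with 2 uM S6P) react with 0.4 mM ATP and 5 mM glucose (final) in Hepes pH 7.6 for 60 min at room temperature. ADP is measured by ADP-Glo luminescence.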
# [8] = target: T1, Hexokinase-4 (Homo sapiens) + Glucokinase regulatory protein (Homo sapiens); assay: qHTS assay for inhibitors of recombinant human GCK-GKRP interaction: HTRF assay (AID 743207)
# Outline: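 Titration screening format: recombinant GST-GCK and FLAG-GKRP at 5 nM, S6P at 2 uM, labelled anti-tag antibodies, 60 min at RT, dual-wavelength HTRF readout.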
# [9] = Natriuretic polypeptide receptor (hNpr1) antagonism - Pilot counterscreen GloSensor control cell line (AID 1347045; calls by dose curve)
# Outline: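 Luminescence was read before and 20 min after adding 50 uM SNP, which stimulates soluble guanylyl cyclase. The HEK293 cells expressing the GloSensor cGMP sensor had been preloaded with 2% reagent for 2 h and treated with compound.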
# [10] = target: Atrial natriuretic peptide receptor 1 (Homo sapiens) (UniProt P16066); assay: Natriuretic polypeptide receptor (hNpr1) antagonism - Pilot screen (AID 1347049; calls by dose curve;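 also: agonist-evoked cGMP luminescence read 20 min after hNppA addition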)
# Atrial natriuretic peptide receptor 1 (Homo sapiens), sequence (P16066 whole entry, looked up): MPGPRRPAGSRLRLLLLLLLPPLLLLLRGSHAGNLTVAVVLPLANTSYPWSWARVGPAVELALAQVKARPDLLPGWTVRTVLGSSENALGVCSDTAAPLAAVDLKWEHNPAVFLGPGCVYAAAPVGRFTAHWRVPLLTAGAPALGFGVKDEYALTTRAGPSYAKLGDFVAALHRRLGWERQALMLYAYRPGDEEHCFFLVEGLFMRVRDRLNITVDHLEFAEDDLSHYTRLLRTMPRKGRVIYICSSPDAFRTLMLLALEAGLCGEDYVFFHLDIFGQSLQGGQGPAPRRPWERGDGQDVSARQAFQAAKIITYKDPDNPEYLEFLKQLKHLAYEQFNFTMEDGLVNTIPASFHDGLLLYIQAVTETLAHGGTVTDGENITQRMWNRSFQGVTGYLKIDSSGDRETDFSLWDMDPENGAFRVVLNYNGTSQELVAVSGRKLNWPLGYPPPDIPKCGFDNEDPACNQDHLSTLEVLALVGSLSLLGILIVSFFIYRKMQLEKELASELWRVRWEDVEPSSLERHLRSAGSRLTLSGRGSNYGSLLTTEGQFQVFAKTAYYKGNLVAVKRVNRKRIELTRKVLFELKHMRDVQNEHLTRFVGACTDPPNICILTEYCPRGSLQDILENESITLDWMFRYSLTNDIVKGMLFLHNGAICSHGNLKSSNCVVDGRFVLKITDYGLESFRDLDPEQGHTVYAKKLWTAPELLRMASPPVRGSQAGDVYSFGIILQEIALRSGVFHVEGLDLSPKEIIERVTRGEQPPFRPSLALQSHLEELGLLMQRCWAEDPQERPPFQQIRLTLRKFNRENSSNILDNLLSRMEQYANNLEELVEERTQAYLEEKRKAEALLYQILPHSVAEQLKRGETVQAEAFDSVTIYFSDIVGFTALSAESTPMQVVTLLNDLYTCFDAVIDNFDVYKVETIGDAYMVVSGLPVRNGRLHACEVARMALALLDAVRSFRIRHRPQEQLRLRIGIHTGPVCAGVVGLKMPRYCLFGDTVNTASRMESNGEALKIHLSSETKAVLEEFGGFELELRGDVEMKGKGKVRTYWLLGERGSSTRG
# Outline: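 Readout is cGMP-driven firefly luciferase luminescence in HEK293 cells carrying hNpr1 and a PDE5-domain GloSensor, read before and 20 min after 0.1 nM hNppA stimulation. Cells had 2% substrate reagent for 2 h and test compound for 30 min.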
# [11] = target: Atrial natriuretic peptide receptor 2 (Homo sapiens) (UniProt P20594); assay: Natriuretic polypeptide receptor (hNpr2) antagonism - Pilot subtype selectivity assay (AID 1347050; calls by dose curve)
# Outline: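 Pilot selectivity screen against hNpr2: HEK293 cGMP-sensor cells are treated with LOPAC1280 compounds, then with hNppC peptide at 1 nM final. The cGMP-driven luminescence change over 20 min at room temperature is the read-out.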
# [12] = target: T2, Tyrosine-protein phosphatase non-receptor type substrate 1 (Homo sapiens) + Leukocyte surface antigen CD47 (Homo sapiens) (UniProt P78324+Q08722); assay: CD47-SIRPalpha protein protein interaction - LANCE assay qHTS validation (AID 1347057; active = well fitted curve in the direction sought with a large enough effect in the signal ratio, with a control signal flat, not every such curve was filed as active; the % refers to the signal ratio)
# T2 sequence (P78324 whole entry, looked up): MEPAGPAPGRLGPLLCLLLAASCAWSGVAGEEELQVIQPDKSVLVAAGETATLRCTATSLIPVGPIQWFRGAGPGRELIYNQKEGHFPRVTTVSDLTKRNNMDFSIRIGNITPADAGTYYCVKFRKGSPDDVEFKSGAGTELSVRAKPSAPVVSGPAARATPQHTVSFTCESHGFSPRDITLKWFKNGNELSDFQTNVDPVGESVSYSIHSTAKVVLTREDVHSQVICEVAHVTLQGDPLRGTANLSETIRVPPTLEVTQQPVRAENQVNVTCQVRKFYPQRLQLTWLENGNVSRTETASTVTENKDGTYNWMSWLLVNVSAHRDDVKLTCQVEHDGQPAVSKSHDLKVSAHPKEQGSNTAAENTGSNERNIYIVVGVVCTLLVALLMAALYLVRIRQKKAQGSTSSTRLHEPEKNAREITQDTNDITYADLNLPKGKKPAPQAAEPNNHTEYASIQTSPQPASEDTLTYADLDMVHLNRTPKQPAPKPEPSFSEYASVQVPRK
# T2 sequence (Q08722 whole entry, looked up): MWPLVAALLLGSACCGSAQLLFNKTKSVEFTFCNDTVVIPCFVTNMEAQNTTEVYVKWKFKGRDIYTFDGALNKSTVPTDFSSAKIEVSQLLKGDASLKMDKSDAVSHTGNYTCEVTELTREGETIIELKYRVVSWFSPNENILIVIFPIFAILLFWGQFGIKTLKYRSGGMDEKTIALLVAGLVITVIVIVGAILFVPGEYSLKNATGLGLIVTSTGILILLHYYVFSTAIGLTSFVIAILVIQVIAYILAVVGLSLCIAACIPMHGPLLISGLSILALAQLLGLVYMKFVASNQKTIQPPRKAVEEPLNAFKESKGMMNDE
# Outline: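 First, His-tagged CD47 and Eu-labelled anti-His antibody met the compound for 30 min; next, site-specifically biotinylated SIRPalpha was added for 30 min; finally streptavidin-APC was added before reading the TR-FRET ratio.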
# [13] = target: T2, Tyrosine-protein phosphatase non-receptor type substrate 1 (Homo sapiens) + Leukocyte surface antigen CD47 (Homo sapiens); assay: CD47-SIRPalpha protein protein interaction - HTRF assay qHTS validation (AID 1347058; active = well fitted curve in the direction sought with a large enough effect in the signal ratio, not every such curve was filed as active; the % refers to the signal ratio;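 also: recombinant soluble extracellular CD47 with His tag and biotinylated SIRPalpha domains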)
# Outline: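 TR-FRET read (Ch1/Ch2 ratio) of soluble extracellular CD47 and Avi-biotinylated SIRPalpha domains in PBS pH 7.4 with 0.05% IGEPAL; 7-point compound titration. Sequential 30 min room-temperature steps; non-biotinylated SIRPalpha as control inhibitor.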
# [14] = target: T2, Tyrosine-protein phosphatase non-receptor type substrate 1 (Homo sapiens) + Leukocyte surface antigen CD47 (Homo sapiens); assay: CD47-SIRPalpha protein protein interaction - Alpha assay qHTS validation (AID 1347059);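 also: bead proximity luminescence from CD47 binding SIRPalpha after compound preincubation with SIRPalpha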
# Outline: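 Binding is measured by AlphaScreen proximity: Ni-NTA acceptor beads capture His-CD47, streptavidin donor beads capture biotin-SIRPalpha. Each of three additions (SIRPalpha with compound, CD47, beads) incubates 30 min at room temperature protected from light.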
# [15] = target: Parathyroid hormone/parathyroid hormone-related peptide receptor (Homo sapiens) (UniProt Q03431); assay: qHTS for PTHR1 Agonists: Optimization Screen against the NCGC LOPAC library (AID 1347079);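 also: GloSensor cAMP luminescence in HEK-293 GP2 cells expressing human PTHR1 with IBMX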
# Parathyroid hormone/parathyroid hormone-related peptide receptor (Homo sapiens), sequence (Q03431 whole entry, looked up): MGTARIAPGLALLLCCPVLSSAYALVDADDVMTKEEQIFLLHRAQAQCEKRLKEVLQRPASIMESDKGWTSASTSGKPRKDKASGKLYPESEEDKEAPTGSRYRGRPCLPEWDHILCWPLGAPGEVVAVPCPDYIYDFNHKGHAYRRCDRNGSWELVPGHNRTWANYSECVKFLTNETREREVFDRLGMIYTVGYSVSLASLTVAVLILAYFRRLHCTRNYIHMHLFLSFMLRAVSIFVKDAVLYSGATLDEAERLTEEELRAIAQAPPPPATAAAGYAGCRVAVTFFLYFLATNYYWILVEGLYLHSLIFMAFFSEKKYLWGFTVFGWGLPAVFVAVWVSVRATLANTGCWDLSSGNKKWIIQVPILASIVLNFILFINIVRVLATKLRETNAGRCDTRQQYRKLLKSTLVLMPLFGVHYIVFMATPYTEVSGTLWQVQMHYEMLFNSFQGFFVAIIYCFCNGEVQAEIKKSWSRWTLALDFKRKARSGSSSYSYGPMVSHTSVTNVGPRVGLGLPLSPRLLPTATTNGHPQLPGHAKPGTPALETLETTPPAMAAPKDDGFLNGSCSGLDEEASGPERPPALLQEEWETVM
# Outline: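 Agonist readout: GloSensor cAMP luminescence, read after 15 min at room temperature. HEK-293-derived GP2 line carries PTHR1; compounds tested as a titration for 1 hr at 37C in presence of IBMX. M-PTH (1-15) served as control.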
# [16] = target: N-terminal Xaa-Pro-Lys N-methyltransferase 1 (Homo sapiens) (UniProt Q9BV86); assay: qHTS Assay for Inhibitors of N-terminal methyltransferase 1 (NTMT1): LOPAC validation of the NTMT1 SAHH-coupled ThioGlo3 Assay (AID 1347143);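 also: SAH from peptide methylation measured as thiol fluorescence via SAHH coupling and ThioGlo3; potency is read from the fitted curve at half-maximal effect; nearly all actives have a fitted effect of over 70% in size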
# N-terminal Xaa-Pro-Lys N-methyltransferase 1 (Homo sapiens), sequence (Q9BV86 whole entry, looked up): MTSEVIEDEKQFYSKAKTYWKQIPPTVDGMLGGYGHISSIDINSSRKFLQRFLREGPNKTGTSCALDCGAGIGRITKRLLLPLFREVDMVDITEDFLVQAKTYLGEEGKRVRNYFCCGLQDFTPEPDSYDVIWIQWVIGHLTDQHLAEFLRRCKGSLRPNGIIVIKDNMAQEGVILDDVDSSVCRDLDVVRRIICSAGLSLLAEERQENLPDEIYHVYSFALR
# Outline: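 Inhibition of NTMT1 methylation of peptide SPKRIA is followed by converting SAH with SAHH and labelling the released thiol with ThioGlo3. Plates are read at 340/450nm before and 30 min after reagent addition, both at room temperature.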
# [17] = qHTS to identify inhibitors of the type 1 interferon - major histocompatibility complex class I in skeletal muscle: primary screen against the NCATS LOPAC collection (AID 1347405);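 also: lytic HiBiT luminescence reporting HLA-B protein level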
# Outline: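 Luminescence from HiBiT fused to endogenous HLA-B in CRISPR-engineered human myoblasts served as the read-out. Cells received 4.0 ng/ml IFN-beta plus compound (seven concentrations, 1:4.3 steps, highest 46 uM final) for 24 hrs before lytic detection.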
# [18] = qHTS for inhibitors of adenylyl cyclases using a fission yeast platform: a pilot screen against the NCATS LOPAC library (AID 1347410)
# Outline: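 Inhibition of GNAS-stimulated AC9 activity in S. pombe was inferred from derepression of a PKA-repressed fbp1-GFP reporter, measured as cytometric fluorescence after 18 h at 30C with compounds at up to 57 µM.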
# [19] = Validation qHTS assay for inhibitors of Activation Induced Cytidine Deaminase (AID): UDG Counterscreen signal (AID 1347427)
# Outline: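 Counterscreen read of UDG activity (2 U/mL, 4/3x) in the FRET deamination format with AID (1 uM, 4/3x), DJC20/DJC23 substrates (250 nM, 4x), 4 h at room temperature. NaOH stop, fluorescence at 560 ex/665 em.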
# [20] = target: Single-stranded DNA cytosine deaminase (Homo sapiens) (UniProt Q9GZX7); assay: Validation qHTS assay for inhibitors of Activation Induced Cytidine Deaminase (AID): AID signal (AID 1347429)
# Outline: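 Fluorescence at 540 nm excitation and 590 nm emission reports ssDNA cytosine deamination by AID, with UDG in the same well. Compound-treated reactions ran 4 hr at room temperature with DJC20/DJC23 substrate, followed by 30 min NaOH treatment.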
# [21] = target: Calcium and integrin-binding protein 1 (Homo sapiens) (UniProt Q99828); assay: Validation qHTS for Identification of Calcium Integrin Binding protein 1 (CIB1) Competitor (AID 1508618)
# Calcium and integrin-binding protein 1 (Homo sapiens), sequence (Q99828 whole entry, looked up): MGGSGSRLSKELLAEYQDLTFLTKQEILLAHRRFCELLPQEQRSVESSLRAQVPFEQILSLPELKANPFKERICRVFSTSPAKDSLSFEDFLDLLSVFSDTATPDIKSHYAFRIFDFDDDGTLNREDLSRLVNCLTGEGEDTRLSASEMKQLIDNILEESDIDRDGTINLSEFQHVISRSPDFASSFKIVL
# Outline: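 CIB1-GST (1 uM final) in 5 mM HEPES pH 7.4, 125 mM NaCl, 5 mM CaCl2, 0.01% Tween20 was preincubated 15 min at room temperature with compound (up to 114 uM), then FITC-alphaIIb peptide (100 nM) added for 15 min; fluorescence polarization read.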
# [22] = Primary qHTS for small molecule stabilizers of the endoplasmic reticulum resident proteome: Secreted ER Calcium Modulated Protein (SERCaMP) assay (AID 1508630)
# Outline: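 GLuc-SERCaMP-expressing SH-SY5Y cells, pretreated 16 h with compound, are challenged with thapsigargin to empty ER calcium stores; after 4 h, coelenterazine is added directly to the medium and luminescence is imaged.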
# Papain (Carica papaya) = Papain (Carica papaya) (UniProt P00784); assay: Primary qHTS assay for inhibitors of the protease papain (AID 1645873);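 also: papain turnover of Z-FR-AMC read as the AMC fluorescence gain over 10 min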
# [23] = target: Catechol O-methyltransferase (Homo sapiens) (UniProt P21964); assay: Confirmatory Screen for Target Class Profiling of Small Molecule Inhibitors of Methyltransferases (AID 1745852); details: MTase-Glo luminescence, SAH detection, recombinant enzyme; measured here: COMT max response; stronger effect = lower value
# [24] = target: Guanidinoacetate N-methyltransferase (Homo sapiens) (UniProt Q14353); assay: as above; details: activity change, negative = inhibition: at 57.3 µM (top of the series) unless noted
# [25] = target: Nicotinamide N-methyltransferase (Homo sapiens) (UniProt P40261); assay: as above; details: MTase-Glo luminescence, SAH detection, recombinant enzyme; measured here: NNMT max response; stronger effect = lower value
# [26] = target: Phenylethanolamine N-methyltransferase (Homo sapiens) (UniProt P11086); assay: as above; details: MTase-Glo luminescence, SAH detection, recombinant enzyme; measured here: PNMT max response; stronger effect = lower value
# [27] = target: Metallo-beta-lactamase type 2 (Klebsiella pneumoniae) (UniProt C7C422); assay: qHTS to identify inhibitors of the New Delhi Metallo-beta-lactamase (NDM): assay validation screen against the NCATS LOPAC Collection (AID 1794843);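 also: nitrocefin turnover by NDM-1 measured as 485 nm absorbance at plateau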
# Outline: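 NDM-1 at 2 nM final in 50 mM HEPES pH 7.0 with 1 uM ZnSO4 and 0.01% Tween20 was preincubated with library compounds in DMSO. Nitrocefin (50 uM stock) was then added, and absorbance at 485 nm was read at the kinetic plateau.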
# [28] = target: Glutathione peroxidase 1 (Homo sapiens) (UniProt P07203); assay: Primary qHTS Assay for Inhibitors of Recombinant Selenoprotein Glutathione Peroxidase 1 (GPX1) (AID 1845191); also: nearly all actives have a fitted effect of over 65% in size
# Glutathione peroxidase 1 (Homo sapiens), sequence (P07203 whole entry, looked up): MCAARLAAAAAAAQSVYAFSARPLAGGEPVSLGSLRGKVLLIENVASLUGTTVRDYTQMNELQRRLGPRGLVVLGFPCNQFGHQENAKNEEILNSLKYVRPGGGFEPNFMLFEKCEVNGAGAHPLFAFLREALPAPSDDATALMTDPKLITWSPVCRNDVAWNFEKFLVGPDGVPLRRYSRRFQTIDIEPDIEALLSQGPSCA
# Outline: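 10 nM GPX1 + cpd, 30 min RT; start w/ 1 mM GSH, 0.5 mM cumene hydroperoxide, 0.5 mM NADPH, 100 nM GR, 0.01% BSA; buffer 50 mM Tris-HCl pH 7.5, 2 mM EDTA, 150 mM NaCl; Fl 340/450, 0 & 15 min.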
# [29] = target: Phospholipid hydroperoxide glutathione peroxidase GPX4 (Homo sapiens) (UniProt P36969); assay: Primary qHTS Assay for Inhibitors of Recombinant Selenoprotein Glutathione Peroxidase 4 (GPX4) (AID 1845192); details: outcome: dose series up to 50 µM unless noted; also: nearly all actives have a fitted effect of over 65% in size
# Phospholipid hydroperoxide glutathione peroxidase GPX4 (Homo sapiens), sequence (P36969 whole entry, looked up): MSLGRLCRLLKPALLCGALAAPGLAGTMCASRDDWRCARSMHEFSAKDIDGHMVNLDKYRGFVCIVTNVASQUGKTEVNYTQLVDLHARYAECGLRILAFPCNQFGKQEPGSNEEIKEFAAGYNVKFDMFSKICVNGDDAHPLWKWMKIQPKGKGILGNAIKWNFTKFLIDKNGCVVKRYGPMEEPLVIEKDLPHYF
# Outline: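 NADPH consumption, followed by fluorescence at 340/450 nm between 0 and 15 min, reports GPX4 activity via coupled glutathione reductase (100 nM). Enzyme 200 nM was pre-exposed to compound 30 min; 0.5 mM cumene hydroperoxide and 1 mM GSH served as substrates.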
smiles,measurement,setting,value
Oc1cc2c(c(Cl)c1O)CCNCC2c1ccccc1 (stereo not given),outcome,[1],inactive
same,Potency,[2],inactive
same,outcome,[3],inactive
same,outcome,[4],inactive
same,Potency,[5],inactive
same,outcome,[6],inactive
same,outcome,[7],inactive
same,outcome,[8],inactive
same,Potency,[9],inactive
same,Potency,[10],inactive
same,Potency,[11],inactive
same,outcome,[12],inactive
same,outcome,[13],inactive
same,Potency,[14],inactive
same,outcome,[15],inactive
same,Potency,[16],39.8 µM (active)
same,Potency,[17],inactive
same,outcome,[18],inactive
same,outcome,[19],inactive
same,Potency,[20],inactive
same,outcome,[21],inactive
same,Potency,[22],inactive
same,Potency,Papain (Carica papaya),inactive
same,activity,[23],72.9%
same,"activity change, negative = inhibition",[24],2.7%
same,activity,[25],-10.3%
same,activity,[26],7.26%
same,Potency,[27],inactive
same,Potency,[28],inactive
same,Potency,[29],inactive
